Test results: PubChem BioAssay (EPA / NIEHS)
Activity calls are given as the source filed them. The calls were made as follows: active = hit-call score of the fitted dose curve at least 0.9, where 1 is the maximum; inactive = score below 0.9.

Legend:
[1] = read-out: Macrophage colony-stimulating factor (MCSF), CSF1 (gene 1435); test: BSK_hDFCGF_MCSF: BioMAP Diversity Plus: hDFCGF Assay for Macrophage colony-stimulating factor (MCSF) Biomarker Activity (AID 2283060); settings: primary human foreskin fibroblasts; actives raise or lower the signal
Method in brief: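 M-CSF levels read by ELISA at 24 h post-dosing in human skin fibroblasts. Parallel cultures stained with SRB assessed cytotoxicity at the same time point; response fitted in both directions against the DMSO baseline.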

[2] = BSK_hDFCGF_SRB: Viability Assessment in the BioMAP Diversity Plus: hDFCGF Assay (AID 2283061); settings: primary human foreskin fibroblasts;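 also: cells exposed to compound for 24 h before the read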
Method in brief: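 Viability was read as total protein: after 10% TCA fixation, wells were stained with 0.1% sulforhodamine B and read at 560 nm. Primary human foreskin fibroblasts were dosed for 24 h, with bidirectional fitting versus DMSO.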

[3] = read-out: TIMP metallopeptidase inhibitor 1 (TIMP1), TIMP1 (gene 7076); test: BSK_hDFCGF_TIMP1: BioMAP Diversity Plus: hDFCGF Assay for TIMP metallopeptidase inhibitor 1 (TIMP1) Biomarker Activity (AID 2283062); settings: primary human foreskin fibroblasts; actives raise or lower the signal
Method in brief: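 TIMP-1 measured by ELISA 24 h after chemical dosing of primary human skin fibroblasts, with gain or loss fitted relative to DMSO. Parallel SRB staining (560 nm) monitored overt cytotoxicity.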

[4] = read-out: Matrix Metallopeptidase 1 (MMP1), MMP1 (gene 4312); test: BSK_hDFCGF_MMP1: BioMAP Diversity Plus: hDFCGF Assay for Matrix Metallopeptidase 1 (MMP1) Biomarker Activity (AID 2283064); settings: primary human foreskin fibroblasts; actives raise or lower the signal
Method in brief: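 hDFCGF primary fibroblasts (human foreskin); chemical added; 24 h; MMP1 by ELISA; bidirectional fit vs DMSO.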

[5] = read-out: Vascular cell adhesion molecule 1 (VCAM1), VCAM1 (gene 7412); test: BSK_hDFCGF_VCAM1: BioMAP Diversity Plus: hDFCGF Assay for Vascular cell adhesion molecule 1 (VCAM1) Biomarker Activity (AID 2283065); settings: primary human foreskin fibroblasts; actives raise or lower the signal
Method in brief: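 ELISA readout of VCAM-1 on human dermal fibroblast primary cultures, 24 h after chemical exposure. Gain or loss of signal fitted in both directions against DMSO baseline.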

[6] = read-out: Plasminogen activator inhibitor-1 (PAI1), SERPINE1 (gene 5054); test: BSK_hDFCGF_PAI1: BioMAP Diversity Plus: hDFCGF Assay for Plasminogen activator inhibitor-1 (PAI1) Biomarker Activity (AID 2283066); settings: primary human foreskin fibroblasts; actives raise or lower the signal
Method in brief: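 Human foreskin fibroblast primary cells, 24 h chemical exposure; PAI-1 measured by ELISA. Bidirectional fitting relative to DMSO; parallel cultures stained with SRB for total protein to flag overt cytotoxicity.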

[7] = read-out: Intercellular Adhesion Molecule 1 (ICAM1), ICAM1 (gene 3383); test: BSK_KF3CT_ICAM1: BioMAP Diversity Plus: KF3CT Assay for Intercellular Adhesion Molecule 1 (ICAM1) Biomarker Activity (AID 2283067); settings: primary human keratinocytes with fibroblasts; actives raise or lower the signal
Method in brief: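 Cell-surface ICAM-1 was measured by ELISA 24 h after dosing primary human skin keratinocytes co-cultured with fibroblasts. Parallel SRB staining tracked overt cytotoxicity. Gain or loss of signal was fitted relative to DMSO.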

[8] = read-out: Interferon-gamma inducible Protein 10 (IP10), CXCL10 (gene 3627); test: BSK_KF3CT_IP10: BioMAP Diversity Plus: KF3CT Assay for Interferon-gamma inducible Protein 10 (IP10) Biomarker Activity (AID 2283068); settings: primary human keratinocytes with fibroblasts; actives raise or lower the signal
Method in brief: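 Signal is secreted/surface IP-10 by ELISA in a human primary skin co-culture of keratinocytes and foreskin fibroblasts, taken 24 h post-dosing; DMSO served as negative control.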

[9] = BSK_KF3CT_SRB: Viability Assessment in the BioMAP Diversity Plus: KF3CT Assay (AID 2283069); settings: primary human keratinocytes with fibroblasts;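 also: total protein by sulforhodamine B staining as a cytotoxicity measure; read 24 h after compound addition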
Method in brief: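 Keratinocytes co-cultured with foreskin fibroblasts (human primary); chemical added, 24 h; fix 10% TCA, stain 0.1% SRB, A560. Bidirectional fit vs DMSO.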

[10] = read-out: Interleukin-1 alpha (IL1a), IL1A (gene 3552); test: BSK_KF3CT_IL1a: BioMAP Diversity Plus: KF3CT Assay for Interleukin-1 alpha (IL1a) Biomarker Activity (AID 2283070); settings: primary human keratinocytes with fibroblasts; actives raise or lower the signal
Method in brief: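 Chemicals were dosed onto co-cultured human keratinocytes and foreskin fibroblasts, IL-1a was quantified by ELISA at 24 h, and activity was fitted in both directions relative to DMSO controls.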

[11] = read-out: TIMP metallopeptidase inhibitor 2 (TIMP2), TIMP2 (gene 7077); test: BSK_KF3CT_TIMP2: BioMAP Diversity Plus: KF3CT Assay for TIMP metallopeptidase inhibitor 2 (TIMP2) Biomarker Activity (AID 2283071); settings: primary human keratinocytes with fibroblasts; actives raise or lower the signal
Method in brief: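 Co-culture of human primary keratinocytes and foreskin fibroblasts, measured 24 h after chemical dosing. TIMP-2 quantified by ELISA and fitted in both directions relative to DMSO. Cytotoxicity checked in parallel cultures by SRB total-protein staining.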

[12] = read-out: Transforming growth factor beta 1 (TGFb1), TGFB1 (gene 7040); test: BSK_KF3CT_TGFb1: BioMAP Diversity Plus: KF3CT Assay for Transforming growth factor beta 1 (TGFb1) Biomarker Activity (AID 2283072); settings: primary human keratinocytes with fibroblasts; actives raise or lower the signal
Method in brief: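 Human keratinocyte/foreskin fibroblast co-culture; TGF-b1 measured by ELISA 24 h after dosing, fitted bidirectionally versus DMSO. Cytotoxicity checked in parallel cultures by total protein (SRB staining, 560 nm).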

[13] = read-out: C-C motif chemokine 2 (Homo sapiens) (UniProt P13500); test: BSK_KF3CT_MCP1: BioMAP Diversity Plus: KF3CT Assay for Monocyte Chemoattractant Protein 1 (MCP1/CCL2) Biomarker Activity (AID 2283073); settings: primary human keratinocytes with fibroblasts; actives raise or lower the signal
Method in brief: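 ELISA read-out of MCP-1, 24 h post-dose, in primary human skin keratinocytes co-cultured with fibroblasts. Parallel SRB staining monitors cytotoxicity; changes fitted both directions relative to DMSO.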

[14] = read-out: Matrix Metallopeptidase 9 (MMP9), MMP9 (gene 4318); test: BSK_KF3CT_MMP9: BioMAP Diversity Plus: KF3CT Assay for Matrix Metallopeptidase 9 (MMP9) Biomarker Activity (AID 2283074); settings: primary human keratinocytes with fibroblasts; actives raise or lower the signal
Method in brief: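 Human keratinocyte/foreskin fibroblast co-culture; compound added; 24 h; MMP-9 by ELISA; bidirectional fit vs DMSO baseline.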

[15] = read-out: urokinase plasminogen activator (uPA), PLAU (gene 5328); test: BSK_KF3CT_uPA: BioMAP Diversity Plus: KF3CT Assay for urokinase plasminogen activator (uPA) Biomarker Activity (AID 2283075); settings: primary human keratinocytes with fibroblasts; actives raise or lower the signal
Method in brief: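 ELISA readout of uPA, analyzed for signal gain or loss relative to DMSO, from a human primary keratinocyte–foreskin fibroblast co-culture measured 24 h after chemical treatment.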

CD40, CD40 (gene 958) = test: BSK_LPS_CD40: BioMAP Diversity Plus: LPS Assay for CD40 Biomarker Activity (AID 2283076); settings: primary human HUVEC with PBMC; actives raise or lower the signal
Method in brief: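 In the LPS system of human endothelial cells with peripheral blood mononuclear cells, CD40 levels were read by ELISA 24 h post-treatment. Signal changes in either direction were fitted against the DMSO baseline, with parallel SRB protein staining.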

[16] = read-out: E-selectin (Homo sapiens) (UniProt P16581); test: BSK_LPS_Eselectin: BioMAP Diversity Plus: LPS Assay for Eselectin Biomarker Activity (AID 2283077); settings: primary human HUVEC with PBMC; actives raise or lower the signal
Method in brief: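 E-selectin ELISA on LPS-stimulated endothelial cell/PBMC co-cultures, read 24 h post-treatment; gains and losses fitted against DMSO. Parallel SRB staining (0.1% SRB after 10% TCA fixation, 560 nm) flags overt cytotoxicity.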

[17] = read-out: Interleukin-8 (IL8), CXCL8 (gene 3576); test: BSK_LPS_IL8: BioMAP Diversity Plus: LPS Assay for Interleukin-8 (IL8) Biomarker Activity (AID 2283078); settings: primary human HUVEC with PBMC; actives raise or lower the signal
Method in brief: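 ELISA read-out of IL-8 after 24 h chemical treatment of LPS-activated endothelial/PBMC human primary co-cultures. Changes either up or down relative to DMSO; overt cytotoxicity checked by sulforhodamine B staining in parallel wells.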

[18] = BSK_LPS_SRB: Viability Assessment in the BioMAP Diversity Plus: LPS Assay (AID 2283079); settings: primary human HUVEC with PBMC;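 also: total protein by sulforhodamine B absorbance as a cytotoxicity measure; measured one day after compound addition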
Method in brief: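 SRB viability endpoint: cells fixed with 10% TCA, stained with 0.1% SRB, read at 560 nm, 24 h post-dose. HUVEC/PBMC co-culture; signal change in either direction scored relative to DMSO.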

Sequence of E-selectin (Homo sapiens) (P16581 whole entry, looked up): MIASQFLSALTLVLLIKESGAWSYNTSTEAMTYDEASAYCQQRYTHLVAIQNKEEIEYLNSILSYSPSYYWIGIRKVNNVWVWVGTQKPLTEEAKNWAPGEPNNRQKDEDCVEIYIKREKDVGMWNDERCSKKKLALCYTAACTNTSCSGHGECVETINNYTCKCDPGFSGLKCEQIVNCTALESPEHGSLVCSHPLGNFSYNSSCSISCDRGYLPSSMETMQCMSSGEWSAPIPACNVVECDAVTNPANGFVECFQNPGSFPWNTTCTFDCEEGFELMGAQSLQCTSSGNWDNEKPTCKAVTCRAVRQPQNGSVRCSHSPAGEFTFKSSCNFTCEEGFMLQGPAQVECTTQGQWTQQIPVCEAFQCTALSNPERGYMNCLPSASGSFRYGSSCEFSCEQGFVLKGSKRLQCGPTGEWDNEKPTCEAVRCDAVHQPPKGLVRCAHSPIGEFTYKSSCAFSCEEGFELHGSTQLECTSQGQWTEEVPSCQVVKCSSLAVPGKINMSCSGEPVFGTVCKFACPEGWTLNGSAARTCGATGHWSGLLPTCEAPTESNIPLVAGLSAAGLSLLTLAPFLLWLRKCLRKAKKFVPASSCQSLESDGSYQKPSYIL

## CCC(=NOC/C=C/Cl)C1=C(O)CC(C2CCOCC2)CC1=O (stereo unspecified)
[1]
  outcome: inactive
[2]
  outcome: inactive
[3]
  outcome: inactive
[4]
  outcome: inactive
[5]
  outcome: inactive
[6]
  outcome: inactive
[7]
  outcome: inactive
[8]
  outcome: inactive
[9]
  outcome: inactive
[10]
  outcome: inactive
[11]
  outcome: inactive
[12]
  outcome: inactive
[13]
  outcome: inactive
[14]
  outcome: inactive
[15]
  outcome: inactive
CD40, CD40 (gene 958)
  outcome: inactive
[16]
  outcome: inactive
[17]
  outcome: inactive
[18]
  outcome: inactive

## CCNc1nc(Cl)nc(NC(C)(C)C#N)n1
[1]
  outcome: inactive
[2]
  outcome: inactive
[3]
  outcome: inactive
[4]
  outcome: inactive
[5]
  outcome: inactive
[6]
  AC50: 10.6 µM (active)
[8]
  outcome: inactive
[9]
  outcome: inactive
[10]
  outcome: inactive
[11]
  outcome: inactive
[12]
  outcome: inactive
[13]
  outcome: inactive
[14]
  outcome: inactive
[15]
  outcome: inactive
CD40, CD40 (gene 958)
  outcome: inactive
[16]
  outcome: inactive
[17]
  outcome: inactive
[18]
  outcome: inactive

## CN(C)C(=O)Nc1cccc(C(F)(F)F)c1
[1]
  outcome: inactive
[2]
  outcome: inactive
[3]
  outcome: inactive
[4]
  outcome: inactive
[5]
  outcome: inactive
[6]
  outcome: inactive
[7]
  outcome: inactive
[8]
  outcome: inactive
[9]
  outcome: inactive
[10]
  outcome: inactive
[11]
  outcome: inactive
[12]
  outcome: inactive
[13]
  outcome: inactive
[14]
  outcome: inactive
[15]
  outcome: inactive
CD40, CD40 (gene 958)
  outcome: inactive
[17]
  outcome: inactive
[18]
  outcome: inactive

## CC1(C(=O)Nc2ccc(O)c(Cl)c2Cl)CCCCC1
[1]
  outcome: inactive
[2]
  outcome: inactive
[3]
  outcome: inactive
[4]
  outcome: inactive
[5]
  outcome: inactive
[6]
  outcome: inactive
[7]
  outcome: inactive
[8]
  outcome: inactive
[9]
  outcome: inactive
[10]
  outcome: inactive
[11]
  outcome: inactive
[12]
  outcome: inactive
[13]
  outcome: inactive
[14]
  outcome: inactive
[15]
  outcome: inactive
CD40, CD40 (gene 958)
  outcome: inactive
[17]
  outcome: inactive
[18]
  outcome: inactive

## CCOP(=O)(NC(C)C)Oc1ccc(SC)c(C)c1 (stereo unspecified)
[1]
  outcome: inactive
[2]
  outcome: inactive
[3]
  outcome: inactive
[4]
  outcome: inactive
[5]
  outcome: inactive
[6]
  outcome: inactive
[7]
  outcome: inactive
[8]
  outcome: inactive
[9]
  outcome: inactive
[10]
  outcome: inactive
[11]
  outcome: inactive
[12]
  outcome: inactive
[13]
  outcome: inactive
[14]
  outcome: inactive
[15]
  outcome: inactive
CD40, CD40 (gene 958)
  outcome: inactive
[17]
  outcome: inactive
[18]
  outcome: inactive
